Only some compounds are listed: those with a hit (about 3.3% of all), similar ones and a draw of the others.
697 NFkB inh: inhibitors of PMA/ionomycin-induced NF-kB reporter, 697 cells, primary screen, B-cell NF-kB inhibitor project, cell-based, luminescence, uHTS; 697 B-cell NF-kB luciferase reporter, 16 h; inhibition, % at 4 µM; 330,000 compounds, 0.33% hits; AID 435022, 2010; in the data active = inhibition above about 35%
Gli-Sufu block: Gli-Sufu pathway antagonists, primary screen, luciferase luminescence, Sufu-KO-LIGHT cells, uHTS; Sufu-KO-LIGHT fibroblasts, Gli luciferase reporter luminescence; 340,000 compounds, 0.74% hits; AID 588413, 2011; inhibition, % at 5 µM;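 active = inhibition above about 55%, limit read from the data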;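 also: 0% = DMSO-treated cells and 100% = wells with medium but no cells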
SMARCA2 activ: SMARCA2 (BRM) function activators, primary screen, cell-based, luminescence, high throughput; MG213 cells, MMTV-luciferase reporter, dexamethasone, overnight; activation, % at 9.1 µM; 370,000 compounds, 1% hits; AID 652017, 2013; in the data active = activation above about 7.8%;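 also: 0% = vehicle wells and 100% = reference activator wells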
Jurkat NFkB inh: inhibitors of induced NF-kB luciferase reporter, primary screen, TCR NF-kB activation inhibitor project, cell-based, luminescence, uHTS; Jurkat, PMA/ionomycin-induced NF-kB luciferase reporter; inhibition, % at 4 µM; 330,000 compounds, 0.53% hits; AID 435003, 2010; in the data active = inhibition above about 50%
esBAF inh: Bmi1 luciferase reporter increase in mESCs, primary screen, esBAF inhibitor project, mouse ES cells, Bmi1 luciferase knock-in, single point. AID 602393, 2012. reporter increase, % at 12.5 µM. 350,000 compounds, 2% hits. 24 h; 100% = twice the neutral-well signal; in the data active = activation above about 40%;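 also: 0% = median of the plate's neutral control wells and 100% = double that signal; a rise in the Bmi1 reporter signal indicates esBAF inhibition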
Gli-Sufu confirm: Gli-SUFU pathway antagonists, confirmation, single concentration, luciferase luminescence, Sufu-KO-LIGHT cells; shares compounds with Gli-Sufu block; Gli luciferase reporter; inhibition, % at 5 µM; 2,500 compounds, 40% hits;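 active = mean inhibition at 5 µM reaching about 45%, limit read from the data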;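 also: plate controls were DMSO-treated cells for no effect and wells lacking cells for full effect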
SufuKO cytotox: cytotoxicity in Sufu-KO-LIGHT cells, confirmation, cytotoxicity control for Gli-SUFU antagonist project, cell-based, ATP luminescence, single concentration. shares compounds with Gli-Sufu block. cytotoxicity, % at 5 µM. 2,500 compounds, 32% hits. AID 651994, 2013;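 active = mean cytotoxicity at 5 µM above about 25%, limit read from the data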;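 also: cells exposed to compound overnight for roughly 16 to 18 hours; plate controls were DMSO wells with cells for no effect and medium without cells for full effect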
Wnt3a counter: Wnt3a reporter signal inhibition, confirmation, counter-screen for Gli-SUFU antagonist project, Wnt-LIGHT cells, luminescence, single concentration. shares compounds with Gli-Sufu block. Wnt3a-driven luciferase reporter. inhibition, % at 6.25 µM. 2,500 compounds, 20% hits. AID 651995, 2013;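 active = mean inhibition above about 25%, limit read from the data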
The depositor's hits bear a star; / = no result shown.

SMILES	697 NFkB inh	Gli-Sufu block	SMARCA2 activ	Jurkat NFkB inh	esBAF inh	Gli-Sufu confirm	SufuKO cytotox	Wnt3a counter
CCNC(=O)C[C@H]1CC[C@H]2[C@@H](COc3ccc(NC(=O)c4cc(C)on4)cc3C(=O)N2C)O1	/	/	/	/	-4	/	/	/
O=c1cc(-c2ccc(F)cc2)oc2ccccc12	-66	-17	5	-60	/	/	/	/
Cc1ccc(S(=O)(=O)Nc2ccc3c(c2)C(=O)N([C@H](C)CO)C[C@@H](C)[C@H](CN(C)C(=O)Nc2ccc(F)cc2)OCCCC[C@H](C)O3)cc1	/	/	/	/	-4	/	/	/
COc1cc(CCC(=O)Nc2ncc(C)s2)cc(OC)c1OC	2	9	-1	9	-11	/	/	/
Cc1cccc(C)c1NC(=O)c1nc(S(=O)(=O)Cc2ccccc2)ncc1Cl	-16	16	-8	13	-55	/	/	/
CCC(=O)N1CCN(c2nc3ccccc3s2)CC1	-77	1	3	-54	/	/	/	/
COc1cnc(SCC(=O)O)[nH]c1=O	4	62*	-3	0	-9	14	7	12
O=C(CNC(=O)c1ccccc1)c1ccccc1	-122	-67	7	-79	-24	/	/	/
C[C@@H]1CCCCO[C@H](CN(C)S(=O)(=O)c2ccc(Cl)cc2)[C@@H](C)CN([C@H](C)CO)C(=O)c2cc(NC(=O)Cc3ccccc3)ccc2O1	/	/	/	/	0	/	/	/
CNC[C@@H]1Oc2cc(C#Cc3ccccc3F)ccc2S(=O)(=O)N([C@@H](C)CO)C[C@H]1C	/	/	/	/	-7	/	/	/
O=C(NC1CCCCC1)C(c1ccco1)N(CCc1ccccc1)C(=O)C(F)(F)F (stereo not given)	16	0	4	9	5	/	/	/
O=c1[nH]c2ccccc2nc1-c1c[nH]c2ccccc12	-23	-2	0	-19	37	/	/	/
CC(C)C(=O)Nc1nc2cc3c(cc2s1)OCCO3	-146	-74	-2	-96	-6	/	/	/
COc1ccc(/C=N\N2CCN(Cc3ccccc3Cl)CC2)cc1	3	50	-3	-3	2	12	16	-27
O=C(Nc1ccc(F)cc1)N[C@H]1C=C[C@@H](CC(=O)N2CCCCC2)O[C@@H]1CO	/	/	/	/	-4	/	/	/
O=C(N[C@H]1CC[C@H](CCn2cc(C3(O)CCCC3)nn2)O[C@H]1CO)C1CCCC1	/	/	/	/	6	/	/	/
COc1ccc2nc3ccccc3nc2c1NC(=O)c1ccc(Cl)cc1Cl	-19	71*	0	-5	-6	31	20	-26
CCOC(=O)c1cnc2ccccc2c1NCCO	0	-2	0	14	0	/	/	/
COc1ccc(C(=O)c2cc([N+](=O)[O-])ccc2N2CCOCC2)cc1	/	53	-1	/	/	58*	62*	-15
Cc1ccc(NC(=O)COc2ccccc2C(N)=O)cc1S(=O)(=O)N1CCCCCC1	-5	50	-5	30	-21	48*	28*	-13
CN(C)S(=O)(=O)c1cccc(C(=O)OCC(=O)Nc2sccc2C#N)c1	-4	99*	/	-2	/	17	5	-65
O=C(Nc1ccccc1Cl)C1CCCN(S(=O)(=O)c2cccc3cccnc23)C1 (stereo not given)	12	76*	-3	4	0	29	9	3
CCN1/C(=C/C=C/C=C/C=C/c2sc3ccccc3[n+]2CC)Sc2ccccc21	4	83*	-4	7	-38	91*	32*	45*
C[C@@H]1COC(=O)[C@@H](NC(=O)OCC2c3ccccc3-c3ccccc32)C/C=C\C[C@@H](CC(=O)N(CCO)Cc2ccccc2)C(=O)N1	5	75*	-1	19	-27	70*	21	-4
